Screen size: about 5,500 compounds; about 2,000 (36%) were called active. Inconclusive results (about 18%) are left out. Cut-off read from the data, not from the text of the source: active = normalized growth mostly below about 0.91 (no sharp cut-off); inconclusive = no clear call, values can overlap the other calls; inactive = mostly above about 0.92. Some of the results follow.
Assay: chemical genetic growth profiling, strain panel (AID 1159580);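 note: tested at 20 µM; growth read once vehicle control cultures reached saturation at 30 °C; 1 = growth at the plate median or of vehicle wells; lower values mean less growth of the strain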
Settings: growth OD

Measured: normalized growth

COc1ccc2oc(-c3ccccc3)c(OC)c(=O)c2c1
active: S. cerevisiae deletion strains, locus YKR001C, strain vps1, hits give low values 0.764 | S. cerevisiae deletion strains, locus YLR058C, strain SHM2, hits give low values 0.88 | S. cerevisiae deletion strains, locus YLR268W, strain sec22, hits give low values 0.807 | S. cerevisiae deletion strains, locus YLR330W, strain CHS5, hits give low values 0.899 | S. cerevisiae deletion strains, locus YLR342W, strain FKS1 (second series), hits give low values 0.69 | S. cerevisiae deletion strains, locus YLR418C, strain cdc73, hits give low values 0.592 | S. cerevisiae deletion strains, locus YML016C, strain PPZ1, hits give low values 0.919 | S. cerevisiae deletion strains, locus YML032C, strain rad52, hits give low values 0.53 | S. cerevisiae deletion strains, locus YML124C, strain tub3, hits give low values 0.924 | S. cerevisiae deletion strains, locus YMR078C, strain ctf18, hits give low values 0.805 | S. cerevisiae deletion strains, locus YMR223W, strain ubp8, hits give low values 0.83 | S. cerevisiae deletion strains, locus YMR263W, strain SAP30, hits give low values 0.838 | S. cerevisiae deletion strains, locus YNL067W, strain RPL9B, hits give low values 0.837 | S. cerevisiae deletion strains, locus YNL233W, strain BNI4, hits give low values 0.78 | S. cerevisiae deletion strains, locus YNL271C, strain bni1, hits give low values 0.916 | S. cerevisiae deletion strains, locus YNL298W, strain CLA4, hits give low values 0.884 | S. cerevisiae deletion strains, locus YNL307C, strain MCK1, hits give low values 0.29 | S. cerevisiae deletion strains, locus YNR052C, strain pop2, hits give low values 0.899 | S. cerevisiae deletion strains, locus YOL006C, strain TOP1, hits give low values 0.359 | S. cerevisiae deletion strains, locus YOL147C, strain pex11, hits give low values 0.854 | S. cerevisiae deletion strains, locus YOR144C, strain elg1, hits give low values 0.92 | S. cerevisiae deletion strains, locus YOR184W, strain ser1, hits give low values 0.684 | S. cerevisiae deletion strains, locus YOR316C, strain cot1, hits give low values 0.916 | S. cerevisiae deletion strains, locus YPR119W, strain clb2, hits give low values 0.919 | S. cerevisiae deletion strains, locus YPR163C, strain tif3, hits give low values 0.634 | S. cerevisiae deletion strains, locus YPR167C, strain met16, hits give low values 0.916 | S. cerevisiae deletion strains, strain wtn01, hits give low values 0.832 | S. cerevisiae strains, strain wild type, hits give low values 0.895
inactive: S. cerevisiae deletion strains, locus YKL190W, strain CNB1, hits give low values 0.922 | S. cerevisiae deletion strains, locus YLR039C, strain RIC1, hits give low values 0.778 | S. cerevisiae deletion strains, locus YLR102C, strain apc9, hits give low values 0.93 | S. cerevisiae deletion strains, locus YLR113W, strain HOG1, hits give low values 0.937 | S. cerevisiae deletion strains, locus YLR262C, strain YPT6, hits give low values 0.801 | S. cerevisiae deletion strains, locus YLR371W, strain rom2, hits give low values 0.932 | S. cerevisiae deletion strains, locus YMR307W, strain GAS1, hits give low values 0.652 | S. cerevisiae deletion strains, locus YNL128W, strain TEP1, hits give low values 0.942 | S. cerevisiae deletion strains, locus YNL153C, strain GIM3, hits give low values 0.891 | S. cerevisiae deletion strains, locus YNL183C, strain NPR1, hits give low values 0.88 | S. cerevisiae deletion strains, locus YNL250W, strain rad50, hits give low values 0.9 | S. cerevisiae deletion strains, locus YNL322C, strain KRE1, hits give low values 0.947 | S. cerevisiae deletion strains, locus YOL012C, strain htz1 0.77 | S. cerevisiae deletion strains, locus YOR061W, strain CKA2, hits give low values 0.937 | S. cerevisiae deletion strains, locus YOR069W, strain VPS5, hits give low values 0.979 | S. cerevisiae deletion strains, locus YOR136W, strain idh2, hits give low values 0.922 | S. cerevisiae deletion strains, locus YOR231W, strain MKK1, hits give low values 0.918 | S. cerevisiae deletion strains, locus YPL055C, strain LGE1, hits give low values 0.767 | S. cerevisiae deletion strains, locus YPL241C, strain CIN2, hits give low values 0.959 | S. cerevisiae deletion strains, locus YPL256C, strain CLN2, hits give low values 0.939 | S. cerevisiae deletion strains, locus YPR141C, strain kar3, hits give low values 0.944

Reference: PubChem BioAssay AID1159580 (chemical genetic matrix, 2015)
